# The campaign covered roughly 420,000 compounds. About 50,000 (12%) were called active. Entries that show only a call come without a potency. Another 26% or so got no clear call; they are omitted. The sample as a whole holds a higher share of actives than the screen did. A number with no mark means an inactive call. The call rests on the fitted dose curve; in most records, active means well fitted inhibition curve with a large enough effect; inconclusive means small, poorly fitted or top-dose-only effect; inactive means flat fitted curve, though single readings scatter.
# Test: qHTS for Inhibitors of human tyrosyl-DNA phosphodiesterase 1 (TDP1): qHTS in cells in presence of CPT; further: nearly all actives have a fitted effect of over 55% in size
# Settings: chicken DT40 Tdp1-/-;hTDP1 cells + 20 nM CPT, ATP luminescence, 48 h; series mostly up to 46.2 µM
# Method in brief: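 Cell growth measured by CellTiter-Glo luminescence after a minimum 48 h, 37 C compound exposure with 20 nM CPT in Tdp1-knockout DT40 cells stably expressing hTDP1, seeded 400/well; qHTS titration format.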
# Potency means the concentration at half of the fitted maximal effect.
SMILES,Potency,"activity change, negative = growth inhibition"
CC(C)(C)Nc1nc(-c2ccccn2)nc2ccccc12,4.61 µM (active),–
COc1cccc(-n2c(SCC(=O)c3c[nH]c4ccccc34)nc3ccccc3c2=O)c1,20.6 µM (active),–
CS(=O)(=O)N1CCN(C(=O)CSc2ccccc2)CC1,inactive,–
C[C@@H]1CN([C@H](C)CO)C(=O)c2cc(NC(=O)NC3CCCCC3)ccc2O[C@H]1CN(C)S(C)(=O)=O,inactive,–
Cc1noc(C)c1S(=O)(=O)Nc1cc(C(F)(F)F)ccc1N1CCOCC1,inactive,–
CCN1CCN(C(=O)Cn2nc(C)n3c(cc4c(OC)cccc43)c2=O)CC1,inactive,–
O=S(=O)(NC1CCCC1)c1ccc(-n2cnnn2)cc1,inactive,–
CC(C)(C)C1CCC(C(=O)NCC(c2cccs2)N2CCOCC2)CC1 (stereo not given),16.4 µM (active),–
Cc1ccc(NS(=O)(=O)c2ccc3c(c2)CC(=O)N3)cc1Cl,inactive,–
Cc1ccc(CN2C(=O)SC(Nc3ccccc3)C2=O)cc1 (stereo not given),inactive,–
O=C1COc2c1ccc(O)c2O,inactive,–
Cc1cc(C(=O)COc2ccccc2Cl)c(C)n1C1CC1,13 µM (active),–
O=C(CNC(=O)[C@@H]1Cc2ccccc2CN1)NC1CCCCC1,inactive,–
COc1ccc(C2=NOC(C(=O)NCc3ccco3)C2)cc1OC (stereo not given),2.59 µM (active),–
COC(=O)c1ccc(CNC(=O)Cn2cc(C)c(=O)[nH]c2=O)cc1,inactive,–
Cc1onc(NC(=O)c2ccc([N+](=O)[O-])o2)c1Br,inactive,–
O=C(Nc1cccc(NC(=O)c2ccc(Br)cc2)c1)c1ccccc1,inactive,–
Cc1cccc(OCC(=O)N(Cc2ccc(C(C)C)cc2)Cc2ccco2)c1C,16.4 µM (active),–
Cc1ccccc1C1=NC(C(F)(F)F)(C(F)(F)F)c2c(n(-c3ccc(F)cc3)c(=O)[nH]c2=O)N1,18.4 µM (active),–
CC(=O)c1ccc(N2C(=NC(=O)C(C)C)SC3CS(=O)(=O)CC32)cc1 (stereo not given),inactive,–
NS(=O)(=O)c1cccnc1Nc1cccc(Cl)c1,inactive,–
COc1ccccc1Cn1c(=S)[nH]c2cc(C(=O)N3CCN(C)CC3)ccc2c1=O,inactive,–
Cc1ccn2c(-c3csc(Nc4ccc(C(=O)O)cc4)n3)c(C)nc2c1,inactive,–
O=C(COC(=O)c1ccc(F)cc1)Nc1nc2ccc([N+](=O)[O-])cc2s1,inactive,–
CCn1cc(/C=C2/SC(=S)NC2=O)c(C)n1,inactive,–

SMILES,Potency,"activity change, negative = growth inhibition"
COc1cccc(CNS(=O)(=O)c2cc3c(cc2C)n(C)c(=O)c(=O)n3C)c1,inactive,–
CC(C)[C@H](NC(=O)N1CC(=O)Nc2ccccc21)C(=O)N[C@@H](Cc1c[nH]c2ccccc12)C(=O)O,inactive,–
CC1=C(C(=O)N2CCOCC2)CC(CC(=O)NCc2ccco2)C(=O)N1Cc1ccc(F)cc1 (stereo not given),inactive,–
Cc1cc(C)c(C)c(S(=O)(=O)Nc2cccnc2)c1C,inactive,–
O=C(Nc1ccccc1)c1ccco1,inactive,–
O=C(Nc1ccc(F)cc1)c1cc2c(s1)CCCC2,inactive,–
CCOc1ncccc1C(=O)NCCc1ccc(OC)cc1,18.4 µM (active),–
O=C(NCCc1ccc(Cl)cc1)C1CCCN1C(=O)NCc1ccccc1 (stereo not given),inactive,–
O=C(CO/N=C/c1ccccc1OC(F)F)NC1CCCC1,inactive,–
CCOC(=O)C(=Cc1ccccc1)C(=O)c1ccccc1,18.4 µM (active),–
Cc1ccc(CN(C(=O)c2ccccc2[N+](=O)[O-])c2ccccn2)cc1,11.6 µM (active),–
COc1cc(C(=O)Nc2ncccc2C)ccc1OCC(=O)N1CCOCC1,inactive,–
COCCNc1ncnc2c1ncn2[C@H]1CN(Cc2ccc(OC)cc2)C[C@@H](CO)O1,inactive,–
CC1(C)CCc2cc(S(=O)(=O)N3CCN(c4nc(-c5cccs5)nc5ccccc45)CC3)ccc2O1,inactive,–
CC(NC(=O)CCCC1CCCCC1)c1ccc(S(N)(=O)=O)cc1 (stereo not given),inactive,–
CN(C)/C=C/C(=O)c1ccccc1F,inactive,–
N#Cc1ccc(/C=C2\CCn3c2nc2cc(C(=O)O)ccc2c3=O)cc1,inactive,–
CCC(=O)OCCNc1nc(-c2ccccc2)nc2ccccc12,inactive,–
CC1(C)CC(=O)c2cnc3nc4ccccc4n3c2C1,inactive,–
CC(=O)NCCn1c(SCC(=O)Nc2ccc(C)cc2)nc2ccccc2c1=O,inactive,–
O=NN(CCCl)C(=O)NCCc1cccc[n+]1[O-],inactive,–
Cc1cc(F)ccc1S(=O)(=O)Nc1ncnc2scc(-c3ccc(F)cc3)c12,inactive,–
Cc1ccc(-c2ccc(C3=CC(=O)CC(C)(C)C3=O)cc2)cc1,0.184 µM (active),–
Cc1noc(C)c1C(=O)NCC1COc2ccccc2O1 (stereo not given),inactive,–
COc1ccc(CSc2nnnn2-c2ccc(O)cc2)cc1F,inactive,–

SMILES,Potency,"activity change, negative = growth inhibition"
CCN(CC(=O)Nc1c(F)cccc1F)C(=O)c1ccc(-c2ccc(C(C)=O)cc2)o1,inactive,–
COC(=O)C(Cc1c[nH]c2ccccc12)NC(=O)CCNC(=O)c1ccco1 (stereo not given),inactive,–
COc1ccc(CCc2nc(-c3cccs3)no2)cc1,inactive,–
COCc1ccc(C(=O)NC2CC(C)(C)Cc3c2cnn3-c2ccc(C)cc2)o1 (stereo not given),inactive,–
CC(C)CC(=O)N1CCN(Cc2cccc(Cl)c2)CC1,inactive,–
CC(NC(=O)c1cc(=O)[nH]c2ccccc12)c1ccc(F)cc1F (stereo not given),inactive,–
Cc1nnc(C(=O)NC(C)(C)c2nc(C(=O)NCc3ccc(F)cc3)c(O)c(=O)n2C)o1,inactive,–
Cc1cc(C)cc(C(=O)OCC(=O)NCCNC(=O)COC(=O)c2cc(C)cc(C)c2)c1,inactive,–
Cc1sc2ncn(CC(=O)NCCN(C)C)c(=O)c2c1S(=O)(=O)N1CCC(C)CC1,inactive,–
CCCCN(CC)C(=O)c1ccc2c(c1)OCO2,inactive,–
N=c1n(Cc2ccc(Cl)cc2)c2ccccc2n1CC(O)c1ccco1 (stereo not given),7.31 µM (active),–
COc1cc(NC(=O)C2CCN(c3cnccn3)CC2)cc(OC)c1,inactive,–
NC(=O)Cc1nc2scc(-c3ccc(Cl)cc3)c2c(=O)[nH]1,inactive,–
CCCCNC(=O)c1nc(C2CCN(S(=O)(=O)c3ccc(F)c(F)c3)CC2)oc1-c1cccc(C(F)(F)F)c1,inactive,–
Cc1ccc(-n2cc(CN(C)Cc3nccn3C)c(-c3cccc(C)c3)n2)cc1,20.6 µM (active),–
O=C(CO/N=C/c1ccccc1O)NNC(=O)c1ccccc1Cl,0.461 µM (active),–
CCOc1ccc(CCNC(=O)CSc2cc(=O)n(C)c3ccc(Cl)cc23)cc1OCC,18.4 µM (active),–
COc1ccc(CN2CN(C(C)C)CSC2=S)cc1,2.91 µM (active),–
Cc1cccc(C(=O)Nc2ccc3c(c2)C(=O)N(CC(C)C)C3=O)c1,inactive,–
CC(C)C1CC2=C(C(=O)OC(C)(C)O2)C(c2ccc(F)cc2)O1 (stereo not given),inactive,–
COc1cc(C(C(=O)NC2CCCC2)N(C(=O)c2ccco2)c2ccccc2C(C)=O)cc(OC)c1OC (stereo not given),inactive,–
CC1(C(=O)Nc2cccc3c2CCCC3)CCN1C(=O)CCc1ccc(Cl)cc1Cl (stereo not given),20.6 µM (active),–
O=C(COc1nsnc1N1CCOCC1)Nc1ccccc1Cl,inactive,–
CCOC(=O)c1c(C)[nH]c(C(=O)OCC(=O)N2CCCC2=O)c1C,inactive,–
Cc1cc(S(=O)(=O)N2CCOCC2)ccc1OCC(=O)Nc1cccc(C(F)(F)F)c1,inactive,–

SMILES,Potency,"activity change, negative = growth inhibition"
CC1CCCCC1NC(=O)c1cn(C)c2ccc(S(=O)(=O)N3CCOCC3)cc2c1=O (stereo not given),inactive,–
CN(C(=O)c1cccc(NC(=O)Cc2ccc(NC(=O)C3CCCN(C(=O)C4CC4)C3)cc2)c1)C1CC1 (stereo not given),inactive,–
CC1CC2=C(CC1/C=N/NC(N)=S)C(C)(C)CCC2 (stereo not given),4.11 µM (active),–
Cn1c(SCC(=O)NC2CCCCC2)nnc1-c1cc2ccccc2o1,inactive,–
Cc1c(S(=O)(=O)NC(C)c2ccccc2)c(=O)n(C)c(=O)n1C (stereo not given),inactive,–
COc1ccccc1C1CN(Cc2ccccc2O)Cc2ccccc2O1 (stereo not given),–,-2.83% [at 9.04 µM]
COC(=O)C1(C(=O)OC)C/C=C\CN(S(=O)(=O)c2ccccc2[N+](=O)[O-])CCC1,inactive,–
CC(=O)NCCC(=O)Nc1cc(S(=O)(=O)N2CCOCC2)ccc1N1CCOCC1,inactive,–
CC1=NN(C(=O)CCCc2ccccc2)C(O)(C(F)(F)F)C1 (stereo not given),inactive,–
Cc1cccc([C@@H]2[C@@H]3C(=O)N(Cc4ccccc4)C(=O)[C@@H]3[C@]3(Cc4ccc(Cl)cc4)C(=O)N(c4cccc(Cl)c4)C(=O)N23)c1,inactive,–
Cc1ccc(C)c(NC(=O)CN(C)C(=O)c2ccc3ncsc3c2)c1,inactive,–
COc1ccc(N2C(=O)c3ccccc3NC2c2ccc(OC)c(CN3CCOCC3)c2)cc1 (stereo not given),inactive,–
CCCNC(=O)C1(C)CCN1C(=O)Cc1ccc(-c2ccccc2)cc1 (stereo not given),16.4 µM (active),–
CCOC(=O)c1ccc(NC(=O)Cn2c(=O)n(-c3ccc(C)cc3)c(=O)c3c2cnn3C)cc1,inactive,–
CCOc1cc(/C=N/NC(=O)c2cccc(S(=O)(=O)N3CCOCC3)c2)ccc1OCC(=O)N(C)C,inactive,–
CCOCCCNC(=O)C1(O)c2cc(Br)ccc2NC(=O)N1c1ccc(C)c(C)c1 (stereo not given),inactive,–
COc1ccc(C(=O)N2CCCN(C)CC2)c(OC)c1,inactive,–
CCOC(=O)N1CCN(C(=O)c2ccc3c(=O)n(CCc4ccc(OC)c(OC)c4)c(=O)[nH]c3c2)CC1,20.6 µM (active),–
Cc1nc(=O)c(-c2ccccc2)c(C)n1-c1ccc(Br)cc1,inactive,–
CC(=O)c1cccc(-c2ccc(CN3C(CC(C)C)C(=O)N(Cc4cn(CC5CCCCC5)nn4)CCS3(=O)=O)cc2)c1 (stereo not given),20.6 µM (active),–
CC(C)CC(=O)N1CCN(Cc2ccccc2Br)CC1,inactive,–
O=C(COC(=O)c1ccc(Br)o1)NC12CC3CC(CC(C3)C1)C2,inactive,–
Cc1ccc2c(C)c(C(=O)N(C)Cc3ccncn3)oc2c1C,inactive,–
O=C(NCc1ccc(Cl)cc1)c1ccc2c(c1)nnn2C1CCCC1,inactive,–
CCCCn1nc(C(=O)OCC(=O)Nc2sccc2C(N)=O)c2ccccc2c1=O,inactive,–
